Screening results (PubChem BioAssay)
A selection: hits, their analogues and other compounds. The true share with any hit is near 2%.
sPLA2-III inh = human group III sPLA2 inhibitors, primary screen, biochemical, QFRET, BODIPY PC-A2 liposome substrate. Group 3 secretory phospholipase A2 (Homo sapiens), Q9NZ20. QFRET BODIPY PC-A2 liposome hydrolysis, fluorescence. inhibition, % at 12.2 µM. actives 0.56% (n = 370,000);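 active = inhibition above mean plus 3 SD of compounds lying within the high and low control bounds, cut at about 19% in these data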;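 note: 0% = median of test compound wells and 100% = no enzyme DMSO wells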
ARNT-TACC3 inh = disruptors of ARNT/TACC3 protein interaction, primary screen, biochemical, AlphaScreen, single concentration; inhibition, % at 9.99 µM; Transforming acidic coiled-coil-containing protein 3 (Homo sapiens), Q9Y6A5; actives 0.66% (n = 390,000); AlphaScreen His-ARNT PAS-B/GST-TACC3 binding, luminescence; TACC3 fragment carries E629A point mutation;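 active = mean inhibition of replicates at least 50% and at least half of replicates each reaching 50%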;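 note: 0% = complete ARNT plus TACC3 wells and 100% = ARNT alone without TACC3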
Neddylation inh = inhibitors of cullin neddylation, primary screen, biochemical, TR-FRET, uHTS, NAE and Ubc12; NEDD8-conjugating enzyme Ubc12 (Homo sapiens) + NEDD8-activating enzyme E1 regulatory …; inhibition, % at 25 µM; actives 0.58% (n = 360,000); AID 651699, 2012; in the data active = inhibition above about 36%
Target sequence (P61081 whole entry, looked up): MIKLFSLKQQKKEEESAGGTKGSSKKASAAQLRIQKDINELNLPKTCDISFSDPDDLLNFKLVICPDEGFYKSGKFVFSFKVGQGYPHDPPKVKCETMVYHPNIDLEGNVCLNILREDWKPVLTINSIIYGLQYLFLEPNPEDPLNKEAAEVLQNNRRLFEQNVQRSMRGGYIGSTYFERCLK
Target sequence (Q13564 whole entry, looked up): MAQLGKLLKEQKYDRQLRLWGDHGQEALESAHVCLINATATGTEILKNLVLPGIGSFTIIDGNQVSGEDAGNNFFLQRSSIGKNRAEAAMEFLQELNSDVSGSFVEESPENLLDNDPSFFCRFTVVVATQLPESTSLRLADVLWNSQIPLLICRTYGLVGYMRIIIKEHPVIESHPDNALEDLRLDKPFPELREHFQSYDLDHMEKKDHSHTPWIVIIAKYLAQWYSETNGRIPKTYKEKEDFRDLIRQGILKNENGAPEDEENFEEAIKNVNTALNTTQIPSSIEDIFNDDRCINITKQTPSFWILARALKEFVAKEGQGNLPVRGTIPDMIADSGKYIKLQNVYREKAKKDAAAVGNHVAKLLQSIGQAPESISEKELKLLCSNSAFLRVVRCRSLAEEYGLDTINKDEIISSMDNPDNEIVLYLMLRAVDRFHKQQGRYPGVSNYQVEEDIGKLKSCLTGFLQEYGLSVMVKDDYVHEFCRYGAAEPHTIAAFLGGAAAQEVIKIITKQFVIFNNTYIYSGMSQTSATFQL
DAGLB inh = DAGLB lipase inhibitors, primary screen, biochemical, fluorescence, HTS; AID 504411, 2011; Diacylglycerol lipase-beta (Homo sapiens), Q8NCG7; HEK293T DAGLB membrane lysate, EnzChek fluorogenic substrate; actives 0.059% (n = 340,000); inhibition, % at 5.17 µM; in the data active = inhibition above about 34%;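 note: 0% = enzyme with vehicle and 100% = wells lacking enzyme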
NadD inh = inhibitors of S. aureus NadD, primary screen, biochemical, colorimetric, uHTS. purified NadD enzyme, colorimetric absorbance read-out. inhibition, % at 20 µM. actives 0.78% (n = 360,000). AID 602399, 2012; in the data active = inhibition above about 26%
ARNT Alpha ctr-1 = AlphaScreen signal interference compounds, dose response, artefact control for ARNT-TACC3 interaction inhibitor project, biochemical, luminescence, cherry-pick; shares compounds with ARNT-TACC3 inh; His-ARNT PASB-GST AlphaScreen artifact counter-screen; AC50, µM (highest dose often 68 µM), for the others: top-dose activity change, negative = signal decrease; actives 50% (n = 1,200); AID 651705, 2012;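 active = every separate test run was called active for a drop in luminescence, with AC50 within twice the top valid dose, actives reach about 71 µM in these data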
ARNT Alpha ctr-2 = AlphaScreen signal interference by compounds, dose response, artefact control for ARNT/TACC3 disruptor project, biochemical, dual-tagged ARNT, dry powder; actives 70% (n = 45); AC50, µM; Dual-tagged His-ARNT PASB-GST AlphaScreen artifact counter-screen; AID 720564, 2013; shares compounds with ARNT-TACC3 inh;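 active = luminescence drop, with half-maximal potency fitted within twice the sample's top valid dose, cut at about 70 µM in these data; inactive = the rest, including signal moving the wrong way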
* hit, by the source's call; nt = no result given; + = active, no number; [ ] = remark or other dose.

SMILES	sPLA2-III inh	ARNT-TACC3 inh	Neddylation inh	DAGLB inh	NadD inh	ARNT Alpha ctr-1	others
CCOC(=O)c1cnc(-n2nc(C)cc2C)nc1Nc1ccc(N(C)C)cc1	16	2	-1	0	19	nt
CC(NC(=O)COC(=O)c1ccc([N+](=O)[O-])o1)c1ccccc1 (configuration not stated)	-2	29*	-43	-3	0	1%
COc1ccc(NC(=O)N(C)C[C@@H]2OCCCC[C@@H](C)Oc3ccc(NC(=O)Nc4ccc(F)cc4)cc3C(=O)N([C@@H](C)CO)C[C@@H]2C)cc1	nt	6	nt	nt	nt	nt
C[C@H]1CN([C@@H](C)CO)C(=O)c2cc(NC(=O)Nc3cccc4ccccc34)ccc2O[C@@H]1CN(C)C(=O)Nc1ccc(C(F)(F)F)cc1	nt	+	nt	nt	nt	-31%[42 µM]
CN1CCN(C(=O)C2=C[C@H](C(C)(C)C)C[C@H](OCc3ccc(CO)cc3)O2)CC1	nt	-5	nt	nt	nt	nt
CS(=O)(=O)c1nc2ccccc2n1Cc1ccccc1	7	-4	5	0	-8	nt
C[C@@H]1CCCCO[C@@H](CN(C)S(=O)(=O)c2ccccc2)[C@@H](C)CN([C@@H](C)CO)C(=O)c2cc(NS(=O)(=O)c3cccs3)ccc2O1	nt	-7	nt	nt	nt	nt
O=C(NC[C@@H]1[C@H](c2ccccc2)[C@H](CO)N1Cc1ccccn1)C1CC1	nt	46*	nt	nt	nt	-9%[38 µM]
COc1ccc(CN(C)C[C@@H]2Oc3ccc(NC(=O)Cn4cnnn4)cc3C(=O)N([C@@H](C)CO)C[C@H]2C)cc1	nt	54*	nt	nt	nt	-4%[42 µM]
COC(=O)C[C@@H]1CC[C@@H]2[C@H](COC[C@H](O)CN2C(=O)Nc2ccccc2OC)O1	nt	9	nt	nt	nt	nt
Cn1ncc(Br)c1C(=O)NC1CCCCCCC1	8	-3	-5	0	-2	nt
CO[C@H]1CN(C)C(=O)c2cc(NC(C)=O)ccc2OC[C@@H](C)N(Cc2cc(F)ccc2F)C[C@H]1C	nt	-1	nt	nt	nt	nt
O=C(C[C@@H]1C[C@@H]2c3cc(NC(=O)c4cccnc4)ccc3O[C@@H]2[C@H](CO)O1)NCc1ccncc1	nt	-5	nt	nt	nt	nt
O=C(COC(=O)c1ccccc1Cl)NCc1cccs1	4	nt	4	-2	4	nt
CCN(CC)S(=O)(=O)c1cccc(C(=O)N/N=C/c2ccc(O)c(O)c2O)c1	12	59*	-16	6	5	19µM*
C[C@H]1CN([C@@H](C)CO)C(=O)Cc2cc(NC(=O)Nc3cccc4ccccc34)ccc2O[C@@H]1CN(C)Cc1ccc(Oc2ccccc2)cc1	nt	61*	nt	nt	nt	34µM*
O=C(CSc1ccc2nnc(-c3ccccc3)n2n1)NCc1ccco1	4	1	21	0	-5	nt
COc1cccc(/C=N/NC(=O)C(C)n2nc(C)c([N+](=O)[O-])c2C)c1O (configuration not stated)	-19	88*	2	0	-3	nt
CC(C)NC(=O)N(C)C[C@H]1Oc2ccc(NC(=O)CCC(F)(F)F)cc2C(=O)N([C@H](C)CO)C[C@H]1C	nt	2	nt	nt	nt	nt
C[C@@H]1CN([C@@H](C)CO)C(=O)Cc2cc(N(C)C)ccc2O[C@H]1CN(C)C(=O)Nc1ccc(C(F)(F)F)cc1	nt	3	nt	nt	nt	nt
Cc1coc2c(C)c3oc(=O)cc(-c4ccccc4)c3cc12	2	-20	26	-4	-4	nt
O=c1[nH]cnc2c1C(c1ccccc1[N+](=O)[O-])c1c(nc[nH]c1=O)O2	2	50*	7	2	2	-35%
C/C=C/c1ccc([C@H]2[C@@H](CO)N(Cc3ccccn3)[C@H]2CNC(C)=O)cc1	nt	30*	nt	nt	nt	-22%[38 µM]
Cc1nc(Nc2ccc(C(=O)O)cc2)nc(Nc2ccc(C(=O)O)cc2)c1[N+](=O)[O-]	-3	64*	-34	1	2	9.4µM*
O=C(N/N=C/c1cc(Cl)ccc1O)c1cccnc1	-8	58*	-10	3	3	60µM*
SMILES	sPLA2-III inh	ARNT-TACC3 inh	Neddylation inh	DAGLB inh	NadD inh	ARNT Alpha ctr-1	others
CC(=O)NC(c1cc(Cl)c2cccnc2c1O)C(C)C (configuration not stated)	-4	58*	-27	2	-1	38µM*
CN1C(=O)c2cc(NC(=O)c3ccc(Cl)cc3)ccc2OC[C@@H]2O[C@H](CC(=O)NCc3cccc(F)c3)CC[C@H]21	nt	12	nt	nt	nt	nt
CCC(COC)Oc1cc(NCc2ccccc2)c2ncn(C(C)C)c2c1 (configuration not stated)	5	56*	-16	1	1	34µM*
CN1CCc2c(sc3c2C(=O)NC(c2ccccn2)N3)C1 (configuration not stated)	-5	+	48*	-3	-6	68µM*
CN1CCN(C(=O)C[C@@H]2CC[C@H]3[C@H](COc4ccc(NC(=O)c5cscn5)cc4C(=O)N3C)O2)CC1	nt	0	nt	nt	nt	nt
COc1ccc(NC(=O)N[C@H]2CC[C@@H](CCn3cc(-c4ccccn4)nn3)O[C@@H]2CO)cc1	nt	95*	nt	nt	nt	39µM*
COc1ccc(S(=O)(=O)n2oc(=O)cc2-c2ccccc2)cc1OC	-1	+	-8	0	2	7.8µM*
O=C(O)C1C2C=CC(C2)C1C(=O)NCCCn1ccnc1 (configuration not stated)	4	54*	12	1	1	3%
CCC(=O)NC(c1ccc(N(C)C)cc1)c1c(O)ccc2ccccc12 (configuration not stated)	-11	38*	13	7	3	54µM*
O=C(N/N=C/c1c(O)ccc2ccccc12)C(=O)N1CCCC1	1	nt	24	3	-2	nt
Cn1c(NC(=O)c2cc(-c3ccccc3)on2)nc2ccccc21	nt	nt	nt	nt	nt	-9%[38 µM]
C[C@@H]1CCCCO[C@@H](CN(C)C(=O)C2CCCCC2)[C@H](C)CN([C@@H](C)CO)C(=O)c2cc(NS(C)(=O)=O)ccc2O1	nt	-1	nt	nt	nt	nt
CCOc1ccc(NC(=O)CC(NCc2ccccn2)C(=O)O)cc1 (configuration not stated)	0	65*	0	-1	-3	6.1µM*
O=c1cc(C(F)(F)F)nc(-n2[nH]c3c(c2=O)CCCC3)[nH]1	-16	56*	0	-5	1	-23%
Cn1c(N)c(C(=O)c2cc(-c3ccccn3)nc3ccccc23)c(=O)[nH]c1=O	4	29*	-5	3	3	-15%
Cc1ccc(-c2csc(C3C(N)=NC(S)=C(C#N)C34CCCCC4)n2)cc1 (configuration not stated)	4	19	-15	11	27	nt
O=C(CSc1ccccn1)Nc1ccc2c(c1)C(=O)c1ccccc1C2=O	4	-3	-28	-2	6	nt
CCC1Nc2ncnc(N3CCN(c4ccccc4)CC3)c2N(Cc2ccc(Br)cc2)C1=O (configuration not stated)	6	2	-18	8	10	nt
COc1ccc(C2=C(C)CC(C)(C)NC2=O)cc1OC	-1	+	-1	0	5	5%
